Laboratory results: PubChem BioAssay AID1159580 (chemical genetic matrix, 2015)
Hit rate of the full screen: of about 5,500 compounds, about 2,000 (36%) were called active. Not shown: some 18% with an inconclusive outcome. Cut-off read from the data, not from the text of the source: active = normalized growth mostly below about 0.91 (no sharp cut-off); inconclusive = no clear call, values can overlap the other calls; inactive = mostly above about 0.92. The list shows a part of the results.

Assay: chemical genetic growth profiling, strain panel (AID 1159580);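 note: tested at 20 µM; growth read once vehicle control cultures reached saturation at 30 °C; 1 = growth at the plate median or of vehicle wells; lower values mean less growth of the strain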
Settings: growth OD

Measured: normalized growth

C=C1C(=O)O[C@@H]2C3O[C@]3(C)CC/C=C(\C)CC[C@@H]12 (some centres not stated)
active: S. cerevisiae deletion strains, locus YJR075W, strain HOC1, hits give low values 0.828 | S. cerevisiae deletion strains, locus YKL068W, hits give low values 0.936 | S. cerevisiae deletion strains, locus YKL190W, strain CNB1, hits give low values 0.796 | S. cerevisiae deletion strains, locus YKR001C, strain vps1, hits give low values 0.544 | S. cerevisiae deletion strains, locus YLR039C, strain RIC1, hits give low values 0.245 | S. cerevisiae deletion strains, locus YLR262C, strain YPT6 (second series), hits give low values 0.566 | S. cerevisiae deletion strains, locus YLR262C, strain YPT6, hits give low values 0.193 | S. cerevisiae deletion strains, locus YLR268W, strain sec22, hits give low values 0.68 | S. cerevisiae deletion strains, locus YLR330W, strain CHS5, hits give low values 0.849 | S. cerevisiae deletion strains, locus YLR342W, strain FKS1 (second series), hits give low values 0.536 | S. cerevisiae deletion strains, locus YLR371W, strain rom2, hits give low values 0.791 | S. cerevisiae deletion strains, locus YLR418C, strain cdc73, hits give low values 0.42 | S. cerevisiae deletion strains, locus YML016C, strain PPZ1, hits give low values 0.911 | S. cerevisiae deletion strains, locus YML032C, strain rad52, hits give low values 0.87 | S. cerevisiae deletion strains, locus YML124C, strain tub3, hits give low values 0.929 | S. cerevisiae deletion strains, locus YMR078C, strain ctf18, hits give low values 0.741 | S. cerevisiae deletion strains, locus YMR125W, strain sto1, hits give low values 0.792 | S. cerevisiae deletion strains, locus YMR223W, strain ubp8, hits give low values 0.801 | S. cerevisiae deletion strains, locus YMR307W, strain GAS1, hits give low values 0.26 | S. cerevisiae deletion strains, locus YNL067W, strain RPL9B, hits give low values 0.808 | S. cerevisiae deletion strains, locus YNL071W, strain lat1, hits give low values 0.804 | S. cerevisiae deletion strains, locus YNL153C, strain GIM3, hits give low values 0.822 | S. cerevisiae deletion strains, locus YNL233W, strain BNI4, hits give low values 0.763 | S. cerevisiae deletion strains, locus YNL271C, strain bni1, hits give low values 0.905 | S. cerevisiae deletion strains, locus YNL298W, strain CLA4, hits give low values 0.878 | S. cerevisiae deletion strains, locus YNL307C, strain MCK1, hits give low values 0.165 | S. cerevisiae deletion strains, locus YNL322C, strain KRE1, hits give low values 0.861 | S. cerevisiae deletion strains, locus YNR052C, strain pop2, hits give low values 0.818 | S. cerevisiae deletion strains, locus YOL147C, strain pex11, hits give low values 0.883 | S. cerevisiae deletion strains, locus YOR136W, strain idh2, hits give low values 0.905 | S. cerevisiae deletion strains, locus YOR144C, strain elg1, hits give low values 0.901 | S. cerevisiae deletion strains, locus YOR184W, strain ser1, hits give low values 0.628 | S. cerevisiae deletion strains, locus YPL055C, strain LGE1, hits give low values 0.743 | S. cerevisiae deletion strains, locus YPL241C, strain CIN2, hits give low values 0.922 | S. cerevisiae deletion strains, locus YPR119W, strain clb2, hits give low values 0.908 | S. cerevisiae deletion strains, locus YPR141C, strain kar3, hits give low values 0.902 | S. cerevisiae deletion strains, locus YPR163C, strain tif3, hits give low values 0.355 | S. cerevisiae deletion strains, strain wtn01, hits give low values 0.786 | S. cerevisiae strains, strain wild type, hits give low values 0.806
inactive: S. cerevisiae deletion strains, locus YKL009W, strain mrt4, hits give low values 0.913 | S. cerevisiae deletion strains, locus YKL085W, strain MDH1 (second series), hits give low values 0.932 | S. cerevisiae deletion strains, locus YKL085W, strain MDH1, hits give low values 0.932 | S. cerevisiae deletion strains, locus YKL160W, strain elf1, hits give low values 0.946 | S. cerevisiae deletion strains, locus YKR026C, strain gcn3, hits give low values 0.991 | S. cerevisiae deletion strains, locus YKR091W, strain srl3, hits give low values 0.99 | S. cerevisiae deletion strains, locus YLL001W, strain dnm1, hits give low values 0.968 | S. cerevisiae deletion strains, locus YLL026W, hits give low values 0.987 | S. cerevisiae deletion strains, locus YLL041C, strain sdh2, hits give low values 0.987 | S. cerevisiae deletion strains, locus YLR027C, strain aat2, hits give low values 0.969 | S. cerevisiae deletion strains, locus YLR058C, strain SHM2, hits give low values 0.934 | S. cerevisiae deletion strains, locus YLR102C, strain apc9, hits give low values 0.944 | S. cerevisiae deletion strains, locus YLR113W, strain HOG1, hits give low values 0.932 | S. cerevisiae deletion strains, locus YLR221C, strain rsa3, hits give low values 0.993 | S. cerevisiae deletion strains, locus YLR258W, strain gsy2, hits give low values 0.999 | S. cerevisiae deletion strains, locus YLR320W, strain mms22, hits give low values 0.893 | S. cerevisiae deletion strains, locus YLR342W, strain FKS1, hits give low values 0.94 | S. cerevisiae deletion strains, locus YLR357W, strain rsc2, hits give low values 1.08 | S. cerevisiae deletion strains, locus YLR370C, strain arc18, hits give low values 0.964 | S. cerevisiae deletion strains, locus YLR384C, strain iki3, hits give low values 0.975 | S. cerevisiae deletion strains, locus YML120C, strain ndi1, hits give low values 0.96 | S. cerevisiae deletion strains, locus YMR058W, strain fet3, hits give low values 0.992 | S. cerevisiae deletion strains, locus YMR129W, hits give low values 0.993 | S. cerevisiae deletion strains, locus YMR205C, strain PFK2, hits give low values 0.938 | S. cerevisiae deletion strains, locus YMR231W, strain pep5, hits give low values 0.982 | S. cerevisiae deletion strains, locus YMR263W, strain SAP30, hits give low values 0.9 | S. cerevisiae deletion strains, locus YNL128W, strain TEP1, hits give low values 0.925 | S. cerevisiae deletion strains, locus YNL183C, strain NPR1, hits give low values 0.952 | S. cerevisiae deletion strains, locus YNL209W, strain ssb2, hits give low values 0.979 | S. cerevisiae deletion strains, locus YNL248C, strain rpa49, hits give low values 0.897 | S. cerevisiae deletion strains, locus YNL250W, strain rad50, hits give low values 0.933 | S. cerevisiae deletion strains, locus YNL322C, strain KRE1 (second series), hits give low values 0.981 | S. cerevisiae deletion strains, locus YNR049C, strain mso1, hits give low values 0.997 | S. cerevisiae deletion strains, locus YOL006C, strain TOP1, hits give low values 0.547 | S. cerevisiae deletion strains, locus YOL012C, strain htz1 0.318 | S. cerevisiae deletion strains, locus YOR001W, strain rrp6, hits give low values 1.01 | S. cerevisiae deletion strains, locus YOR061W, strain CKA2, hits give low values 0.918 | S. cerevisiae deletion strains, locus YOR069W, strain VPS5, hits give low values 0.935 | S. cerevisiae deletion strains, locus YOR070C, strain gyp1, hits give low values 0.977 | S. cerevisiae deletion strains, locus YOR080W, strain dia2, hits give low values 0.998 | S. cerevisiae deletion strains, locus YOR083W, strain WHI5, hits give low values 0.965 | S. cerevisiae deletion strains, locus YOR106W, strain vam3, hits give low values 0.955 | S. cerevisiae deletion strains, locus YOR231W, strain MKK1, hits give low values 0.977 | S. cerevisiae deletion strains, locus YOR265W, strain rbl2, hits give low values 0.978 | S. cerevisiae deletion strains, locus YOR270C, strain vph1, hits give low values 0.92 | S. cerevisiae deletion strains, locus YOR290C, strain snf2, hits give low values 0.971 | S. cerevisiae deletion strains, locus YOR316C, strain cot1, hits give low values 0.93 | S. cerevisiae deletion strains, locus YPL051W, strain arl3, hits give low values 0.921 | S. cerevisiae deletion strains, locus YPL078C, strain atp4, hits give low values 0.94 | S. cerevisiae deletion strains, locus YPL106C, strain sse1, hits give low values 0.869 | S. cerevisiae deletion strains, locus YPL240C, strain hsp82, hits give low values 0.991 | S. cerevisiae deletion strains, locus YPL256C, strain CLN2, hits give low values 0.93 | S. cerevisiae deletion strains, locus YPR167C, strain met16, hits give low values 0.932
